From PubChem BioAssay (NCATS)
Records with an inconclusive call do not appear. A call without a number means that no potency is given here. A number with no mark means an inactive call. Activity calls are given as the source filed them. Calls follow the shape of the dose curve; as a rule, active = well fitted curve in the direction sought with a large enough effect; inconclusive = small, poorly fitted or top-dose-only effect, or another doubt; inactive = no such curve, though single readings can be large; an effect the other way counts as inactive or inconclusive.

Tests used:
[1] = target: Rap guanine nucleotide exchange factor 3 (Homo sapiens) (UniProt O95398); assay: Confirmatory qHTS for antagonist of cAMP-regulated guanine nucleotide exchange factor 3 (EPAC1) (AID 1645880); also: nearly all actives have a fitted effect of over 55% in size; also: potency is read from the fitted curve at half-maximal effect
Rap guanine nucleotide exchange factor 3 (Homo sapiens), sequence (O95398 whole entry, looked up): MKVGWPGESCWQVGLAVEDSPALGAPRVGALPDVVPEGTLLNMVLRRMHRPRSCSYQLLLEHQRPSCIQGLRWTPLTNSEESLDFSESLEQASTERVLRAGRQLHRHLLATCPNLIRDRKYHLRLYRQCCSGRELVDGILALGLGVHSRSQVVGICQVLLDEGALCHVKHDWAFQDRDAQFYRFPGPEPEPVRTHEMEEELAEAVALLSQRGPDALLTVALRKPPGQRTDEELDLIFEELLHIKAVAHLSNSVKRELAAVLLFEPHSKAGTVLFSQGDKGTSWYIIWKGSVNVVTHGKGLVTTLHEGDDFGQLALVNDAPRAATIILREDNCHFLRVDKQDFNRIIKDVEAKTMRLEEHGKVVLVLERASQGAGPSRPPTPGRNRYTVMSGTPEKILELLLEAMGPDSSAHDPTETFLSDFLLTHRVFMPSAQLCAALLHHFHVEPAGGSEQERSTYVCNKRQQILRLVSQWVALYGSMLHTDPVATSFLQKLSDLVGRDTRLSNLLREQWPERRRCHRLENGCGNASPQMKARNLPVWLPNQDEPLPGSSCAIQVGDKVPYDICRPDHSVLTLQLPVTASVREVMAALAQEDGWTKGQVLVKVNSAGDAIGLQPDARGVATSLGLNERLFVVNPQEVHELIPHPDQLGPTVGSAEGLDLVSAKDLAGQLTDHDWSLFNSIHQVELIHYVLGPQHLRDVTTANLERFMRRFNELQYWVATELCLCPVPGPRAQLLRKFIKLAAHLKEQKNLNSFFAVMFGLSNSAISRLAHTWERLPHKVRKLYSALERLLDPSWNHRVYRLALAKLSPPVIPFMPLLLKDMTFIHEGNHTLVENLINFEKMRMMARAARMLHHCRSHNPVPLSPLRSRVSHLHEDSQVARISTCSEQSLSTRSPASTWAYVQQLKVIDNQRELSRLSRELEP
Method in brief: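 Released BODIPY-GDP fluoresces less than Rap1-bound BODIPY-GDP; the signal is followed at 480/540 nm at 5-min intervals over 30 min, after 5 min at room temperature. Reactions contain 100 nM EPAC1, 250 nM RAP1B-BODIPY-GDP and 50 uM GDP; results are normalized to ATA and DMSO.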

[2] = target: Rap guanine nucleotide exchange factor 3 (Homo sapiens) (UniProt O95398); assay: Confirmatory qHTS for agonist of cAMP-regulated guanine nucleotide exchange factor 3 (EPAC1) (AID 1645881);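 also: EPAC1 catalysed release of BODIPY-GDP from Rap1B seen as fluorescence loss; nearly all actives have a fitted effect of over 75% in size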
[3] = target: Rap guanine nucleotide exchange factor 4 (Homo sapiens) (UniProt Q8WZA2); assay: Confirmatory qHTS for agonist of cAMP-regulated guanine nucleotide exchange factor 4 (EPAC2) (AID 1645884);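 also: nucleotide exchange releases bodipy-GDP from Rap1 and this lowers its fluorescence; nearly all actives have a fitted effect of over 65% in size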
Rap guanine nucleotide exchange factor 4 (Homo sapiens), sequence (Q8WZA2 whole entry, looked up): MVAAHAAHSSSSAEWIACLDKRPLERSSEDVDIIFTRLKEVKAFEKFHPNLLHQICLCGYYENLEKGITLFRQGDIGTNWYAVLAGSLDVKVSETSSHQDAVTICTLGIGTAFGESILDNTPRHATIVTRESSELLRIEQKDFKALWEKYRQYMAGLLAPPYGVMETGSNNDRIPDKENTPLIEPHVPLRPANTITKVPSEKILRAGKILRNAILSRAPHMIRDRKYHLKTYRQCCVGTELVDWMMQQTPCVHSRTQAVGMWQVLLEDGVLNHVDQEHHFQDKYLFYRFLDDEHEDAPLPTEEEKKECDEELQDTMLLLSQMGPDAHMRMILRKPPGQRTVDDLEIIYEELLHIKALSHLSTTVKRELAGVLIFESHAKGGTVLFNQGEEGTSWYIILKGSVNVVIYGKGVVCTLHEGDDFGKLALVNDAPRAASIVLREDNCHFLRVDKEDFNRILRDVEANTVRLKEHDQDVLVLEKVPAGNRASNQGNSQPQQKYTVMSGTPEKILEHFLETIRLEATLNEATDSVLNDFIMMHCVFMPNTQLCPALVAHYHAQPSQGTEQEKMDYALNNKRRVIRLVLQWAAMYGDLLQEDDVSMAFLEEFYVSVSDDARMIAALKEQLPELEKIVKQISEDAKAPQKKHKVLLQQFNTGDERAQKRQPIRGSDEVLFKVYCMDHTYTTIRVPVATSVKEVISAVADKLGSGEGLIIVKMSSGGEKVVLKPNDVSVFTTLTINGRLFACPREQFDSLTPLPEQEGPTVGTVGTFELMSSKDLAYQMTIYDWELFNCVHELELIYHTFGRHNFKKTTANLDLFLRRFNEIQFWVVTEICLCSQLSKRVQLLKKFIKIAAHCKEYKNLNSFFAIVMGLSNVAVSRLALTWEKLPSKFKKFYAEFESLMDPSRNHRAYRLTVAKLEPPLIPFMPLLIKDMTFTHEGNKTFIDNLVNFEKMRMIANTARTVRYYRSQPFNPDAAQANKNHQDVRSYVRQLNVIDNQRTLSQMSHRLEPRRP

[4] = target: Rap guanine nucleotide exchange factor 4 (Homo sapiens) (UniProt Q8WZA2); assay: Confirmatory qHTS for antagonist of cAMP-regulated guanine nucleotide exchange factor 4 (EPAC2) (AID 1645885); also: nearly all actives have a fitted effect of over 25% in size; also: potency is read from the fitted curve at half-maximal effect
[5] = target: Rap guanine nucleotide exchange factor 3 (Homo sapiens) (UniProt O95398); assay: Counterscreen qHTS for antagonist of cAMP-regulated guanine nucleotide exchange factor 3 (EPAC1) (AID 1645888)
Method in brief: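 Measured: fluorescence of BODIPY-GDP bound to Rap1B, which falls as exchange proceeds. Conditions include 50 uM competing GDP, 5 and 30 min reads, and a later cAMP challenge for antagonist detection.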

Compound | Potency [1] | Potency [2] | Potency [3] | Potency [4] | Potency [5] | activation [3] | activity change, negative = inhibition [5] | outcome [4]
COc1ccc(C(=O)Nc2ccc(-c3cc4ccccc4oc3=O)c(C)c2)cc1OC | inactive | inactive | inactive | inactive | inactive |  |  | 
N#C/C(=C/c1ccc(O)c(O)c1)c1nc2ccccc2[nH]1 | 6.01 µM (active) | inactive | inactive | inactive | inactive |  |  | 
COc1ccc2oc(C(=O)N(C)CCOc3ccc(Cl)cc3)c(C)c2c1 | inactive | inactive |  | inactive |  | 7.19% [at 17.1 µM, percent relative to cAMP agonist control] | -14.2% [at 30.8 µM] | 
Cn1cc(C(c2ccccc2)c2ccc(Cl)s2)c2ccccc21 (stereo not given) | inactive | inactive | inactive | inactive | inactive |  |  | 
COC(=O)c1ccccc1NC(=O)CN1C(=O)COc2ccccc21 | inactive | inactive | inactive |  | inactive |  |  | inactive [at 12.7 µM]
CC(C)c1ccc(NS(=O)(=O)c2cn(C)c(=O)n(C)c2=O)cc1 | inactive | inactive | inactive | 6.01 µM (active) | inactive |  |  | 
COC(=O)[C@@H]1C[C@@H](c2ccccc2)[C@H](C)C1(C)C | inactive | inactive | inactive | inactive | inactive |  |  | 
CC(=O)c1sc(NC(=O)c2c(F)cccc2F)nc1C | inactive | inactive | inactive | inactive | inactive |  |  | 
Cc1cc(C)cc(C(O)c2ncc(-c3ccccc3Cl)[nH]2)c1 (stereo not given) | inactive | inactive |  | inactive |  | 2.23% [at 17.1 µM, percent relative to cAMP agonist control] | -7.63% [at 30.8 µM] | 
CCCOc1c(OC)cccc1C1CC(=O)Nc2cc(OC)c(OC)c(OC)c21 (stereo not given) | inactive | inactive | inactive | inactive | inactive |  |  | 
COC(=O)c1ccc2nc(C3CCCCC3)c(Cc3cccc(F)c3)n2c1 | inactive | inactive | inactive | inactive | inactive |  |  | 
O=C(CSc1nnc(SCc2ccccc2)s1)N/N=C/C=C\c1ccco1 | 42.6 µM (active) | inactive | inactive | inactive | inactive |  |  | 
CN1OC[C@@H]2CN(S(=O)(=O)c3cc(Cl)cc(Cl)c3)[C@H](c3ccc(-c4ccc(C#N)cc4)cc3)C[C@@H]21 | inactive | inactive | inactive | inactive | inactive |  |  | 
Cc1ccc(N(Cc2cccs2)C(=O)c2ccccc2)cc1 | inactive | inactive | inactive | inactive | inactive |  |  | 
CCOc1cc(S(=O)(=O)N(CC)CC)ccc1Cl | inactive | inactive |  | inactive |  | 7.51% [at 17.1 µM, percent relative to cAMP agonist control] | -20.8% [at 30.8 µM] | 
CC(=O)C(Sc1nnnn1-c1ccc(O)cc1)c1ccccc1 (stereo not given) | inactive | inactive | inactive | inactive | inactive |  |  | 
O=C(CCCC(=O)Nc1cccnc1)Nc1cccnc1 | inactive | inactive | inactive | inactive | inactive |  |  | 
CCN(CC)S(=O)(=O)c1c(Br)cc(C)cc1Br | inactive | inactive |  | 3.79 µM (active) |  | 0.523% [at 17.1 µM, percent relative to cAMP agonist control] | -9.59% [at 30.8 µM] | 
Cc1nn(-c2ccccc2)c(C)c1NC(=O)COC(=O)Cc1cccc(C(F)(F)F)c1 | inactive | inactive | inactive | inactive | inactive |  |  | 
CN1CCN(C(CNC(=O)c2ccc(Br)o2)c2ccc(F)cc2)CC1 (stereo not given) | inactive | inactive |  | 1.69 µM (active) |  | 4.5% [at 17.1 µM, percent relative to cAMP agonist control] | -2.27% [at 30.8 µM] | 
Cc1ccc(CN2C(=O)CSC2c2ccccc2F)cc1 (stereo not given) | inactive | inactive | inactive | 33.8 µM (active) | inactive |  |  | 
CCCC(=O)Nc1nnc(SCc2cc(=O)c3ccc(C)cc3[nH]2)s1 | inactive | inactive | inactive | inactive | inactive |  |  | 
Cc1ccc(N(Cc2cccs2)C(=O)c2ccccc2Cl)cc1 | inactive | inactive | inactive | inactive | inactive |  |  | 
Cc1ccc(C(=O)c2coc3ccc(O)c(Cl)c23)cc1 | inactive | inactive | inactive | 84.9 µM (active) | inactive |  |  | 
COc1ccc(C=C2SC(=O)NC2=O)cc1OC | inactive | inactive |  | inactive |  | 12% [at 17.1 µM, percent relative to cAMP agonist control] | 12.5% [at 30.8 µM] | 
O=C1N=c2ccccc2=C1c1sc(Nc2ccc(O)cc2)nc1O | 30.1 µM (active) | inactive | inactive | inactive | inactive |  |  | 
